FBA Mtb inh: Mtb fructose-bisphosphate aldolase inhibition; hit rate 2.3% among 360,000; AID 588726; P9WQA3; inhibition, % at 1 µM; purified M. tuberculosis FBA, fluorescence read-out; in the data active = inhibition above about 27%;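 note: 0% = vehicle and 100% = reference inhibitor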
GDH-TPI counter: GDH-TPI coupled enzyme inhibition counter-screen. GDH-TPI coupled enzyme counterscreen, NADH absorbance. inhibition, % at 4.8 µM. hit rate 1.2% among 360,000. AID 588335; in the data active = inhibition above about 30%;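 note: 0% = DMSO wells and 100% = wells lacking the enzyme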
FadD28 binding: blocks FadD28 binding to the bisubstrate probe; fluorescence polarization; inhibition, % at 12.5 µM; hit rate 0.22% among 360,000; in the data active = inhibition above about 8.5%, passing the limit was not always enough
Rv3671c protease: Rv3671c (M. tuberculosis) protease inhibition; hit rate 0.048% among 320,000; AID 2606; inhibition, % at 5.96 µM; in the data active = inhibition above about 38%;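 note: extracellular domain of Rv3671c used as enzyme; 0% = enzyme with DMSO and 100% = no enzyme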
Target sequence (P9WHR9 whole entry, looked up, the tested form may be a part): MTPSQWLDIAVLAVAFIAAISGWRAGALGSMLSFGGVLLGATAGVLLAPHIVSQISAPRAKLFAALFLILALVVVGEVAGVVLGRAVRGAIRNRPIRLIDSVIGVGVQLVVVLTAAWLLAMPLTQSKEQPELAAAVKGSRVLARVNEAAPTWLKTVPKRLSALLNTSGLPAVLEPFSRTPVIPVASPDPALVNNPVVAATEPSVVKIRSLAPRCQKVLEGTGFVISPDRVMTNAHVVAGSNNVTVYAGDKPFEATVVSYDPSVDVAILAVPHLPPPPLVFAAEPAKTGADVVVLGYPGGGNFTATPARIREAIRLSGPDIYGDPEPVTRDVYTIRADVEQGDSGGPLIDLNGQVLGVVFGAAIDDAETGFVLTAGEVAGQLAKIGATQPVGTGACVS
UGM FP inh: Mtb UDP-galactopyranose mutase inhibition; P9WIQ1; purified UGM, fluorescence polarization probe displacement; inhibition, % at 10 µM; hit rate 0.06% among 320,000; AID 504406; in the data active = inhibition above about 10%, passing the limit was not always enough
Mtb hypoxia rep: Mtb hypoxia fluorescent reporter inhibition; M. tuberculosis hypoxia-regulated fluorescent reporter, fluorescence; fluorescence inhibition, % (test concentration not listed); hit rate 0.1% among 300,000; AID 1159583; in the data active = fluorescence inhibition mostly above about 23%, no sharp cut-off; inactive = mostly below about 17%
* = called active by the depositor; ? = inconclusive; · = no result given; + = active, no number. Most compounds without a hit are left out; they make up all but 3.5% or so of the library.

SMILES	FBA Mtb inh	GDH-TPI counter	FadD28 binding	Rv3671c protease	UGM FP inh	Mtb hypoxia rep
O=C(NN=Cc1ccc([N+](=O)[O-])cc1)c1cccc2cc[nH]c12	·	·	·	·	·	7
O=C(NCCCN1CCCC1=O)c1cc(-c2ccc(F)cc2)nc2ccccc12	19	22	-3	-5	-2	-1
COc1ccc(CC(=O)NN=C(C)CC(=O)Nc2cccc(F)c2)cc1	·	·	·	·	·	-3
CN(C)c1ccc(/C=C(/NC(=O)c2ccccc2)C(=O)NN=Cc2ccc([N+](=O)[O-])c(O)c2)cc1	·	·	·	·	·	-1
COc1cccc(NC(=O)Nc2ccc(C(C)(C)C)cc2)c1	-4	0	19*	·	·	-7
CCOc1ccc(NC(=O)COc2ccc(-n3cnnn3)cc2)cc1	2	-7	-4	-2	1	8
C(=N\NC1=NCCCCC1)/c1c[nH]c2ccccc12	-4	39*	-1	0	1	·
COC(=O)CC1c2cc(C(F)(F)F)ccc2S(=O)(=O)N1c1ccc(N(C)C)cc1 (configuration not stated)	·	·	·	·	·	13
CCCCNC(=O)CC1S/C(=N/N=C/c2ccc(OC)cc2)NC1=O (configuration not stated)	-2	33*	-3	-1	0	·
CCc1cc(=O)oc2cc(OCC(=O)NCCCN3CCCC3=O)ccc12	19	4	-4	-4	-1	2
C/C(=N\Nc1nc(C)cc(C)n1)c1ccc(C)o1	0	32*	-1	1	-3	·
COC(=O)C(CC(C)C)NS(=O)(=O)c1ccccc1 (configuration not stated)	·	·	·	·	·	22
Cc1ccc(CN2CCN(N=Cc3sccc3C)CC2)c(C)c1	·	·	·	·	·	-6
CS(=O)(=O)c1ccc2nc(NC(=O)c3ccc(NS(=O)(=O)c4cccc([N+](=O)[O-])c4)cc3)sc2c1	0	89*	2	-72	1	0
CCOC(=O)c1nc2sc3c(c2c(=O)n1C(C)C(=O)OCC)CCCC3 (configuration not stated)	135*	11	-1	6	-2	16
CC(=NO)C(C)(C)Nc1ccc(Cl)cc1	·	·	·	·	·	12
COC(=O)C1=C(c2cc3ccccc3o2)CC2CCC1N2C(=O)NCCCOC(C)C (configuration not stated)	·	·	·	·	·	5
COc1cccc(CNC(=O)CCC(=O)N2CCSc3ccccc32)c1OC	2	-11	1	4	-1	-1
O=C(O)c1cc(NN=Nc2ccc(Br)cc2)cc([N+](=O)[O-])c1	-1	31*	?	-1	-1	·
Cc1ccc(-c2c(C#N)c(N)n(-c3ccc(C)cc3)c(=O)c2C#N)cc1	2	40*	0	-8	-3	·
CCCC(NC(=O)COc1cc2c(c3oc(=O)c(C)c(C)c13)CCC(C)(C)O2)C(=O)O (configuration not stated)	+	17	-3	4	0	-11
Cc1noc(NS(=O)(=O)c2ccc(NC(=O)c3cnc4n(c3=O)CCS4)cc2)c1C	-4	34*	-1	1	2	19
Cn1cccc1/C=N/NC(=O)c1ccccn1	-1	31*	0	6	-4	·
CCc1ccc(N=C2NC(=O)/C(=C/c3cc(OC)c(OC)c(OC)c3)S2)cc1	1	30	-2	-31	3	3
Cc1sc2ncnc(N/N=C/c3ccc(O)cc3)c2c1C	1	48*	-2	22	2	·
SMILES	FBA Mtb inh	GDH-TPI counter	FadD28 binding	Rv3671c protease	UGM FP inh	Mtb hypoxia rep
O=[N+]([O-])c1ccc(C=NNc2nc3ccccc3o2)cc1	·	·	·	·	·	0
O=C(COC(=O)c1cccnc1Cl)NC1CCCCCC1	0	18	0	3	0	2
O=C(O)c1ccc(NN=C/C=C/c2ccccc2[N+](=O)[O-])cc1	·	·	·	·	·	4
COc1ccc(-c2ccc(C#N)c(SCC(=O)NCc3ccco3)n2)cc1OC	+	46*	-2	-9	2	-13
COc1ccccc1NC(=O)N1CCOCC1	0	1	0	7	-1	14
CC(=NNC(=O)C(=O)Nc1ccc(C)cc1)c1ccncc1	·	·	·	·	·	7
Cc1cc(=O)oc2cc(OCC(=O)N3CCC(O)CC3)c(Cl)cc12	14	10	0	-3	0	6
CC1CCC(NC(=O)c2cc(C3CC3)nn2-c2ccccc2)CC1 (configuration not stated)	+	7	-1	7	-2	-7
CC1=NNC(=O)C1CCC(=O)NN=C/C=C/c1ccccc1 (configuration not stated)	·	·	·	·	·	6
COc1ccc2sc(-c3ccc(S(C)(=O)=O)cc3)c(C#CCO)c2c1	21	34*	-5	-26	-2	·
N#CC1=C2N=C(N)c3ccccc3N2C2=C(C(=O)CCC2)C1c1ccc(F)cc1 (configuration not stated)	0	12	-3	7	1	-7
COc1ccc(-c2cc(C(F)(F)F)nc(S(C)(=O)=O)n2)cc1	7	39*	-8	-9	-1	2
CN(C)Cc1c(C(=O)NN=Cc2ccccc2OCc2c(F)cccc2Cl)nnn1-c1nonc1N	·	·	·	·	·	7
COc1cc(/C=N/NC(=O)CN(Cc2ccccc2)S(=O)(=O)c2ccc3c(c2)OCCO3)ccc1O	3	11	22*	7	-1	·
CS(=O)(=O)Nc1ccc(C2=NN(C(=O)c3ccco3)C(c3cccc(F)c3)C2)cc1 (configuration not stated)	3	31*	-3	-13	1	-2
CC/C(=N\NC(=O)c1ccccc1Cl)c1c(O)n(C2CCCCC2)c(=O)[nH]c1=O	-3	34*	5	6	-2	1
CCOC(=O)c1sc(NC(=O)C2CCCCC2)nc1C	1	-3	0	8	-3	2
CCn1c(=NC(=O)c2ccc(N3C(=O)CCC3=O)cc2)sc2c(OC)ccc(OC)c21	1	37*	-2	-30	1	4
N#Cc1cc2c(=O)n3ccccc3nc2n(CCCn2ccnc2)c1=N	25	3	-3	-2	0	-15
Cc1ccc(C(=O)N2CCN(c3cccc(Cl)c3)CC2)cc1C	3	31*	-3	-4	-2	13
O=C1C2C(c3ccccc3)=NN(c3ccccc3)C2C(=O)N1c1ccccc1 (configuration not stated)	5	0	0	-9	2	16
Cc1cc(=O)oc2cc(OCC(=O)NC3CCCCC3)c(Cl)cc12	10	8	-1	2	-1	17
COc1ccc2c(c1OC)C(=O)N1C2SC(C)(C)[C@H]1C(=O)NCC(C)C (some centres not stated)	152*	3	·	-14	2	-2
C/C(C=NNC(=O)CSc1nnc(SCc2ccccc2)s1)=C\c1ccco1	·	·	·	·	·	-5
Cc1ccc2nc3c(cc(C(=O)NC4CCS(=O)(=O)C4)n3Cc3ccccc3)c(=O)n2c1 (configuration not stated)	+	26	1	-6	2	5
Nc1nc2ccccc2n1N=Cc1ccc([N+](=O)[O-])s1	·	·	·	·	·	1
BrC(=C\c1ccccc1)/C=N/Nc1nc(N2CCOCC2)nc(N2CCOCC2)n1	-1	31*	-1	-7	2	·
O=c1oc2ccccc2c2c1SC(C(F)(F)F)C2 (configuration not stated)	+	12	-5	1	-2	15
CCc1cc2c(=O)c(Oc3ccccc3)c(C)oc2cc1O	186*	18	-2	7	-1	-1
